# Assay results taken from paper PMC7819943, “Rice protein-binding microarrays: a tool to detect cis-acting elements near promoter regions in rice”.
# In all, about 68,000 sequences were measured (“fluorescence intensity (a.u.)”: median about 9,100, highest 2% from about 16,000 on). Many of the other results were omitted from the sample, so the highest values are more common in it than they were.
# Target: OsWRKY34 (Oryza sativa, UniProt Q0JBA9 1-250)
# Assay: protein-binding microarray (RPBM); PBS, 2% BSA, 51.3 ng/ul salmon testes DNA, 50 uM zinc acetate, 200 nM TF, 25 C, 1 h; high values mean tight binding
# Details: protein: recombinant; tags: N-terminal polyhistidine and DsRed monomer fusion (pET32a); label: CyDye5-dUTP incorporated in the synthesized complementary strand; 3' TTTTT single-stranded linker to array surface; dsDNA, one strand shown
# Procedure, shortened: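 The binding signal is fluorescence intensity per array feature (arbitrary units). Readings came from an Axon 4000B scanner after a washed, 2% BSA-blocked, double-stranded custom Agilent array had been incubated for 1 h at 25 °C with 200 nM protein and 50 µM zinc acetate. The protein was a Ni–NTA-purified transcription factor fused N-terminally to polyhistidine and DsRed, expressed in E. coli BL21-CodonPlus.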
# Chain of OsWRKY34 (Q0JBA9 entry or part of it): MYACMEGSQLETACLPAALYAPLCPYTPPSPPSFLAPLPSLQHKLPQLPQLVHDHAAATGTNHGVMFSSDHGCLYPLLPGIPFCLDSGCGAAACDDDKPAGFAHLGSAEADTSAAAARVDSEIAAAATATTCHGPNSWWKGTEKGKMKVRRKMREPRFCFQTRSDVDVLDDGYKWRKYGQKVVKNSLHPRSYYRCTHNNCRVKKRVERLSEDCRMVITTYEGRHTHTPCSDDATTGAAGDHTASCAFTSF
row,Sequence,binding signal
1,GCCATCCACTTGTGCTGCCAATTTGCTCAATCCCGACAAGCGGAGTCACCTAGTGCAG,8220 fluorescence intensity (a.u.)
2,GGAGGGGACGACGATGGTGGGGTGGGTGGTGTCCGGGGTGCGGAGTCACCTAGTGCAG,19100 fluorescence intensity (a.u.)
3,TTTGGATTGGGTTTGGTGGTTGGGTGGGAGGGAGGGAGCTCGGAGTCACCTAGTGCAG,28600 fluorescence intensity (a.u.)
4,GCTTGCTTGCTTGTTGCTTCCATTCCATTCCATTCCACACCGGAGTCACCTAGTGCAG,10400 fluorescence intensity (a.u.)
5,CTTTTCTCATCCCTTTTGTTTCTTCACTCCGGCTCACCGCCGGAGTCACCTAGTGCAG,8230 fluorescence intensity (a.u.)
6,GGTTTCTTGGATTGGGCTGTGGCTGGCGTTGGTCGGAGGACGGAGTCACCTAGTGCAG,19100 fluorescence intensity (a.u.)
7,AGACCAAGCCATATCACCTTATGTAATTTCTTTATGTGCTCGGAGTCACCTAGTGCAG,9010 fluorescence intensity (a.u.)
8,GTCGTCCAATGGCATGCCTCGCCCTGATTTTTATCGGGCCCGGAGTCACCTAGTGCAG,12700 fluorescence intensity (a.u.)
9,GGGCGTGTGGTTGAGAACTTGATTGGGATGATGATGAGACCGGAGTCACCTAGTGCAG,10400 fluorescence intensity (a.u.)
10,TTTCCTCATTTATTCACCTGTCACACCATCTTTCATCATACGGAGTCACCTAGTGCAG,9590 fluorescence intensity (a.u.)
11,AAATCCCCTTGTTACCGCGCGTTGTTTGGTTGTACCGCGCCGGAGTCACCTAGTGCAG,16600 fluorescence intensity (a.u.)
12,GTTTTGCACATCCGGTTTTCTCTCTCTCTCTCTCTCCTTTCGGAGTCACCTAGTGCAG,16700 fluorescence intensity (a.u.)
13,ATCTTTTCCGCTGTTGCTGCTCCTCCTTTCTCGCTCTCGCCGGAGTCACCTAGTGCAG,9750 fluorescence intensity (a.u.)
14,TTCCTCCGTTTTTTTTATTCCTGCAACTAAAAGGTATTCTCGGAGTCACCTAGTGCAG,8860 fluorescence intensity (a.u.)
15,GATTTGGGTTGAAATATGATATGGGTTGGATTGGTTTGGACGGAGTCACCTAGTGCAG,16100 fluorescence intensity (a.u.)
16,CCAAGACCGCACCCGTATAAAGCCGCAGACCTCTCTCTCCCGGAGTCACCTAGTGCAG,10100 fluorescence intensity (a.u.)
17,ATCCTCACGTAATATACACCTTCGTACCATAATATAATAACGGAGTCACCTAGTGCAG,8250 fluorescence intensity (a.u.)
18,CTCCCTCCGTTTCGAAATGTTTGACGCCGTTGACTTTTTACGGAGTCACCTAGTGCAG,15900 fluorescence intensity (a.u.)
19,TTTCTTAGCTATGTCCTAATTTATTACTGTGCATGTTTCTCGGAGTCACCTAGTGCAG,10900 fluorescence intensity (a.u.)
20,GCCTCGCCTCGCCGCCGGCGGCCACCGTCTCCGCCGCCTCCGGAGTCACCTAGTGCAG,8800 fluorescence intensity (a.u.)
21,TCGCAAGAGTTGTTGAAAGTTGACCAGCATATTGAGGCCCCGGAGTCACCTAGTGCAG,8130 fluorescence intensity (a.u.)
22,ATTTAGTTCTCAACATACCCCTTTTCATCTTTTTGTCAGACGGAGTCACCTAGTGCAG,8840 fluorescence intensity (a.u.)
23,GGTTGGCTTCTTCTCGGTTTGTTCGTTCCTTGTGGTCGAGCGGAGTCACCTAGTGCAG,8240 fluorescence intensity (a.u.)
24,TGCACTTCTCCACTTCACTCCTCGTCTCTTGCCGTCTTTTCGGAGTCACCTAGTGCAG,13200 fluorescence intensity (a.u.)
25,CTCTCTCTATCCATCTCTTTCTCTCTCTCTTACACAACAACGGAGTCACCTAGTGCAG,8150 fluorescence intensity (a.u.)
26,TCCCTAAATGTTTAACGTCGTTGACTTTTTAAAATATGTTCGGAGTCACCTAGTGCAG,21000 fluorescence intensity (a.u.)
27,TTTATTTTTTTTGTTACTTTTGGGATAAATTTACAATTACCGGAGTCACCTAGTGCAG,9060 fluorescence intensity (a.u.)

row,Sequence,binding signal
1,TTTGACACCGTTGACTTTTTTAAACATGTTTAACTGTTCGCGGAGTCACCTAGTGCAG,33900 fluorescence intensity (a.u.)
2,GACTCTTGCGATTCCCTCTGTTGAACTTGTTCGTTCTCCTCGGAGTCACCTAGTGCAG,10600 fluorescence intensity (a.u.)
3,CACACGCTACCCCGACTCGTCGCCTTCGCCTTGCTCGTCTCGGAGTCACCTAGTGCAG,18000 fluorescence intensity (a.u.)
4,GTTATGTTAGGTCTGGTTTTTTGGCTGTAGCAGCAGCAGTCGGAGTCACCTAGTGCAG,8510 fluorescence intensity (a.u.)
5,TAGGGGTGGGCATTCGGTCTAACTGAAAATTTCGGTCTCGCGGAGTCACCTAGTGCAG,13500 fluorescence intensity (a.u.)
6,GGGTTCACCACCAAACTCGCCACCTATAAACGCTCCTCGCCGGAGTCACCTAGTGCAG,9030 fluorescence intensity (a.u.)
7,TCATCGCGGGGCGGGGTGTAGCGGGTGCGAAAAGGAGGCGCGGAGTCACCTAGTGCAG,9910 fluorescence intensity (a.u.)
8,GGTTTGGGGTGGTTTATTGTACAATAAAGATAAAGTTACCCGGAGTCACCTAGTGCAG,19000 fluorescence intensity (a.u.)
9,CGCCTGCCTGCCGCCACCGCCACTCCACTTTGCTTCACCGCGGAGTCACCTAGTGCAG,9570 fluorescence intensity (a.u.)
10,TATCCACATACCACCTCTCCATTGGACCACAGTTTCTCTCCGGAGTCACCTAGTGCAG,8340 fluorescence intensity (a.u.)
11,TTTTTTTCTCCTTTCCTTCTTCTCTCTCTCTCTTTTTTTTCGGAGTCACCTAGTGCAG,8870 fluorescence intensity (a.u.)
12,AGTCTGAGCCACCTTTCATTACCCATCCAAGATTCGGTTTCGGAGTCACCTAGTGCAG,8900 fluorescence intensity (a.u.)
13,CGCTCCTCGCGGCCGCCGCCGCCGCCTCCCTCCTCGCCTTCGGAGTCACCTAGTGCAG,8660 fluorescence intensity (a.u.)
14,TACTGGTCGTCTGGTCTACTCCGTCTCTCCTCTTCTCTCCCGGAGTCACCTAGTGCAG,12200 fluorescence intensity (a.u.)
15,TCCTGTGGTACCCCTGTCGCCGAATCTACGCATCTGCCAACGGAGTCACCTAGTGCAG,8140 fluorescence intensity (a.u.)
16,GGCGGCGGCGGCAGGGGCGGCGGAGGGTTGGCGGCGGCGGCGGAGTCACCTAGTGCAG,11000 fluorescence intensity (a.u.)
17,AGATGGATGCTCTGCCCGCCGCCCTACCACCCTCTGCCATCGGAGTCACCTAGTGCAG,8030 fluorescence intensity (a.u.)
18,GGGCATATTTCTCTATTTTTCTATTCCTATGGTTTGAAATCGGAGTCACCTAGTGCAG,9080 fluorescence intensity (a.u.)
19,CTTTGCATCTCTTCTTTTCTTTCTTTTTTTTTTCTTTTCTCGGAGTCACCTAGTGCAG,12100 fluorescence intensity (a.u.)
20,TCCCTAAAATTTTTCACCCTTTCACATTAAACGTTTAACACGGAGTCACCTAGTGCAG,11400 fluorescence intensity (a.u.)
21,AGTGTCTGACACTACTTAAGAAACCATAGCAGTGCTAAAGCGGAGTCACCTAGTGCAG,31200 fluorescence intensity (a.u.)
22,TTCGCGCGCTGCTCGCTCGCTTGGTTGGTTGGTTGATTGCCGGAGTCACCTAGTGCAG,15200 fluorescence intensity (a.u.)
23,GTGGGTGGGATCCAGGAAGATTTTAAGCTGACTGCTGCGGCGGAGTCACCTAGTGCAG,8510 fluorescence intensity (a.u.)
24,TCCATCGCGCGTCGTCTCCACCTTTGTTGCTTGTGCCACCCGGAGTCACCTAGTGCAG,10200 fluorescence intensity (a.u.)
25,GACAACGGTCAAATATGTGCTAAAAAGTCAACGGTATCAACGGAGTCACCTAGTGCAG,11600 fluorescence intensity (a.u.)
26,TTGGCGAGCGAGCTGTGTGGTGGTGGTGGTGGGTGAGTGGCGGAGTCACCTAGTGCAG,13600 fluorescence intensity (a.u.)
27,TAGCACTAAAACGAGAGGCCTTTTGATTTAGATTTTGCCACGGAGTCACCTAGTGCAG,21900 fluorescence intensity (a.u.)
